PubChem BioAssay AID1159580 (chemical genetic matrix, 2015)
Out of some 5,500 compounds screened, about 2,000 (36%) were called active. Roughly 18% stayed inconclusive and do not appear here. Rule as the data show it: active = normalized growth mostly below about 0.91 (no sharp cut-off); inconclusive = no clear call, values can overlap the other calls; inactive = mostly above about 0.92. The list shows a part of the results.

Assay: chemical genetic growth profiling, strain panel (AID 1159580);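 also: tested at 20 µM; growth read once vehicle control cultures reached saturation at 30 °C; 1 = growth at the plate median or of vehicle wells; lower values mean less growth of the strain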
Conditions: growth OD

Measured: normalized growth

CNC(=O)N(C)c1nnc(C(C)(C)C)s1
inactive: S. cerevisiae deletion strains, locus YJR075W, strain HOC1, stronger effect = lower value 1.02 | S. cerevisiae deletion strains, locus YKL009W, strain mrt4, stronger effect = lower value 1.04 | S. cerevisiae deletion strains, locus YKL068W, stronger effect = lower value 1.01 | S. cerevisiae deletion strains, locus YKL085W, strain MDH1 (second series), stronger effect = lower value 1.02 | S. cerevisiae deletion strains, locus YKL085W, strain MDH1, stronger effect = lower value 1.02 | S. cerevisiae deletion strains, locus YKL160W, strain elf1, stronger effect = lower value 0.992 | S. cerevisiae deletion strains, locus YKL190W, strain CNB1, stronger effect = lower value 1.01 | S. cerevisiae deletion strains, locus YKR001C, strain vps1, stronger effect = lower value 1.04 | S. cerevisiae deletion strains, locus YKR026C, strain gcn3, stronger effect = lower value 0.991 | S. cerevisiae deletion strains, locus YKR091W, strain srl3, stronger effect = lower value 0.974 | S. cerevisiae deletion strains, locus YLL001W, strain dnm1, stronger effect = lower value 0.988 | S. cerevisiae deletion strains, locus YLL026W, stronger effect = lower value 0.992 | S. cerevisiae deletion strains, locus YLL041C, strain sdh2, stronger effect = lower value 0.98 | S. cerevisiae deletion strains, locus YLR027C, strain aat2, stronger effect = lower value 0.973 | S. cerevisiae deletion strains, locus YLR039C, strain RIC1, stronger effect = lower value 1.07 | S. cerevisiae deletion strains, locus YLR058C, strain SHM2, stronger effect = lower value 1.01 | S. cerevisiae deletion strains, locus YLR102C, strain apc9, stronger effect = lower value 1.03 | S. cerevisiae deletion strains, locus YLR221C, strain rsa3, stronger effect = lower value 1.01 | S. cerevisiae deletion strains, locus YLR258W, strain gsy2, stronger effect = lower value 0.975 | S. cerevisiae deletion strains, locus YLR262C, strain YPT6 (second series), stronger effect = lower value 1.03 | S. cerevisiae deletion strains, locus YLR262C, strain YPT6, stronger effect = lower value 1.09 | S. cerevisiae deletion strains, locus YLR268W, strain sec22, stronger effect = lower value 1.02 | S. cerevisiae deletion strains, locus YLR320W, strain mms22, stronger effect = lower value 1.03 | S. cerevisiae deletion strains, locus YLR330W, strain CHS5, stronger effect = lower value 1.02 | S. cerevisiae deletion strains, locus YLR342W, strain FKS1 (second series), stronger effect = lower value 1.07 | S. cerevisiae deletion strains, locus YLR342W, strain FKS1, stronger effect = lower value 0.998 | S. cerevisiae deletion strains, locus YLR357W, strain rsc2, stronger effect = lower value 0.972 | S. cerevisiae deletion strains, locus YLR370C, strain arc18, stronger effect = lower value 0.983 | S. cerevisiae deletion strains, locus YLR371W, strain rom2, stronger effect = lower value 1.02 | S. cerevisiae deletion strains, locus YLR384C, strain iki3, stronger effect = lower value 1.01 | S. cerevisiae deletion strains, locus YLR418C, strain cdc73, stronger effect = lower value 1.09 | S. cerevisiae deletion strains, locus YML016C, strain PPZ1, stronger effect = lower value 1.01 | S. cerevisiae deletion strains, locus YML032C, strain rad52, stronger effect = lower value 1.01 | S. cerevisiae deletion strains, locus YML120C, strain ndi1, stronger effect = lower value 1.01 | S. cerevisiae deletion strains, locus YML124C, strain tub3, stronger effect = lower value 1.01 | S. cerevisiae deletion strains, locus YMR058W, strain fet3, stronger effect = lower value 0.977 | S. cerevisiae deletion strains, locus YMR078C, strain ctf18, stronger effect = lower value 1.02 | S. cerevisiae deletion strains, locus YMR125W, strain sto1, stronger effect = lower value 0.942 | S. cerevisiae deletion strains, locus YMR129W, stronger effect = lower value 0.998 | S. cerevisiae deletion strains, locus YMR205C, strain PFK2, stronger effect = lower value 0.969 | S. cerevisiae deletion strains, locus YMR223W, strain ubp8, stronger effect = lower value 1.02 | S. cerevisiae deletion strains, locus YMR231W, strain pep5, stronger effect = lower value 1.01 | S. cerevisiae deletion strains, locus YMR263W, strain SAP30, stronger effect = lower value 1.02 | S. cerevisiae deletion strains, locus YMR307W, strain GAS1, stronger effect = lower value 1.1 | S. cerevisiae deletion strains, locus YNL067W, strain RPL9B, stronger effect = lower value 1.02 | S. cerevisiae deletion strains, locus YNL071W, strain lat1, stronger effect = lower value 0.993 | S. cerevisiae deletion strains, locus YNL128W, strain TEP1, stronger effect = lower value 1.01 | S. cerevisiae deletion strains, locus YNL153C, strain GIM3, stronger effect = lower value 1.01 | S. cerevisiae deletion strains, locus YNL209W, strain ssb2, stronger effect = lower value 1.01 | S. cerevisiae deletion strains, locus YNL233W, strain BNI4, stronger effect = lower value 1.01 | S. cerevisiae deletion strains, locus YNL248C, strain rpa49, stronger effect = lower value 0.995 | S. cerevisiae deletion strains, locus YNL250W, strain rad50, stronger effect = lower value 1.02 | S. cerevisiae deletion strains, locus YNL271C, strain bni1, stronger effect = lower value 1.03 | S. cerevisiae deletion strains, locus YNL298W, strain CLA4, stronger effect = lower value 1.03 | S. cerevisiae deletion strains, locus YNL307C, strain MCK1, stronger effect = lower value 1.02 | S. cerevisiae deletion strains, locus YNL322C, strain KRE1 (second series), stronger effect = lower value 0.986 | S. cerevisiae deletion strains, locus YNL322C, strain KRE1, stronger effect = lower value 1.01 | S. cerevisiae deletion strains, locus YNR049C, strain mso1, stronger effect = lower value 0.974 | S. cerevisiae deletion strains, locus YNR052C, strain pop2, stronger effect = lower value 1.03 | S. cerevisiae deletion strains, locus YOL006C, strain TOP1, stronger effect = lower value 1.06 | S. cerevisiae deletion strains, locus YOL012C, strain htz1 1.29 | S. cerevisiae deletion strains, locus YOL147C, strain pex11, stronger effect = lower value 1.01 | S. cerevisiae deletion strains, locus YOR001W, strain rrp6, stronger effect = lower value 1.01 | S. cerevisiae deletion strains, locus YOR061W, strain CKA2, stronger effect = lower value 1.01 | S. cerevisiae deletion strains, locus YOR069W, strain VPS5, stronger effect = lower value 1 | S. cerevisiae deletion strains, locus YOR070C, strain gyp1, stronger effect = lower value 1 | S. cerevisiae deletion strains, locus YOR080W, strain dia2, stronger effect = lower value 0.998 | S. cerevisiae deletion strains, locus YOR083W, strain WHI5, stronger effect = lower value 0.991 | S. cerevisiae deletion strains, locus YOR106W, strain vam3, stronger effect = lower value 0.961 | S. cerevisiae deletion strains, locus YOR136W, strain idh2, stronger effect = lower value 1.01 | S. cerevisiae deletion strains, locus YOR144C, strain elg1, stronger effect = lower value 1.01 | S. cerevisiae deletion strains, locus YOR184W, strain ser1, stronger effect = lower value 1.04 | S. cerevisiae deletion strains, locus YOR265W, strain rbl2, stronger effect = lower value 0.994 | S. cerevisiae deletion strains, locus YOR270C, strain vph1, stronger effect = lower value 1.01 | S. cerevisiae deletion strains, locus YOR290C, strain snf2, stronger effect = lower value 0.959 | S. cerevisiae deletion strains, locus YOR316C, strain cot1, stronger effect = lower value 1.02 | S. cerevisiae deletion strains, locus YPL051W, strain arl3, stronger effect = lower value 1.01 | S. cerevisiae deletion strains, locus YPL055C, strain LGE1, stronger effect = lower value 1.03 | S. cerevisiae deletion strains, locus YPL078C, strain atp4, stronger effect = lower value 0.961 | S. cerevisiae deletion strains, locus YPL106C, strain sse1, stronger effect = lower value 1.02 | S. cerevisiae deletion strains, locus YPL240C, strain hsp82, stronger effect = lower value 0.994 | S. cerevisiae deletion strains, locus YPL241C, strain CIN2, stronger effect = lower value 1.02 | S. cerevisiae deletion strains, locus YPR119W, strain clb2, stronger effect = lower value 1.01 | S. cerevisiae deletion strains, locus YPR141C, strain kar3, stronger effect = lower value 1.02 | S. cerevisiae deletion strains, locus YPR163C, strain tif3, stronger effect = lower value 1.01 | S. cerevisiae deletion strains, locus YPR167C, strain met16, stronger effect = lower value 1.03 | S. cerevisiae deletion strains, strain wtn01, stronger effect = lower value 1.03 | S. cerevisiae strains, strain wild type, stronger effect = lower value 1.01
